Screening data deposited in PubChem BioAssay by The Scripps Research Institute Molecular Screening Center.
Rows were chosen to be rich in hits. Some 4.8% of all compounds tested hit in one or more screens of this group.
hgDAF-12 ag: H. glycines DAF-12 receptor agonists, primary screen, cell-based, luminescence, HEK293, GAL4 fusion, UAS-luciferase. Nuclear hormone receptor DAF-12 (Heterodera glycines), GAL4 fusion. HEK293 GAL4-hgDAF12 UAS-luciferase reporter, agonist luminescence; normalized to butyrate control. activation, % at 6.8 µM. hit rate 1.8% among 370,000. AID 687014, 2013;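 active means activation above a cutoff set at the mean of all screened compounds plus 3 SD, cut at about 10% in these data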;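 further: 0% = DMSO wells and 100% = sodium butyrate wells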
hcDAF12 agonist: H. contortus DAF-12 nuclear receptor activators, primary screen, cell-based, luminescence, HEK293, lit1-tk-luc reporter; AID 652067, 2013; HEK293 hcDAF-12 lit1-tk-luc reporter; 0% DMSO, 100% Δ7-dafachronic acid; hit rate 1.4% among 370,000; activation, % at 6.8 µM;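 active means activation above the mean of all tested compounds plus 3 SD, cut at about 5.5% in these data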;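 further: 100% = response to 3 µM Δ7-dafachronic acid high control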
DAX1 inh-1: DAX1 (NR0B1) inhibitors, primary screen, cell-based, HEK293, Gal4-DAX1, luciferase luminescence | Nuclear receptor subfamily 0 group B member 1 (Homo sapiens), P51843 | HEK293 Gal4-DAX1 luciferase reporter | inhibition, % at 6.75 µM | hit rate 0.99% among 340,000;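 active means inhibition above the mean over all tested compounds plus 3 SD, cut at about 4.2% in these data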;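 further: 0% = DAX1-transfected cells with DMSO and 100% = empty-vector control cells with DMSO; inhibition shows as a rise in luminescence from relieved DAX1 repression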
DAX1 inh-2: DAX1 (NR0B1) inhibitors on StAR promoter, primary screen, cell-based, luminescence, SF-1 (NR5A1), full-length DAX-1; HEK293T StAR-luciferase reporter, SF-1/DAX-1 repression relief; inhibition, % at 6.8 µM; hit rate 1.1% among 370,000; AID 652010, 2013;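 active means inhibition above the mean over all tested compounds plus 3 SD, cut at about 3.6% in these data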;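 further: 0% = DAX-1 cells with DMSO and 100% = cells lacking DAX-1 with DMSO; higher inhibition means more luminescence from relief of DAX-1 repression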
ssDAF-12 act: S. stercoralis DAF-12 nuclear receptor activators, primary screen, cell-based, luminescence, HEK293, GRIP1 co-expression, lit1-tk-luc; AID 652126, 2013; Nuclear hormone receptor DAF-12 (Strongyloides stercoralis); hit rate 1% among 370,000; activation, % at 6.8 µM; HEK293 ssDAF-12/GRIP1 lit1-tk-luc reporter; % of 3 µM dafachronic acid response;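 active means activation above the mean over all tested compounds plus 3 SD, cut at about 0.9% in these data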;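 further: 0% = DMSO-only wells and 100% = 3 µM delta7-dafachronic acid wells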
SMARCA2 activ: SMARCA2 (BRM) function activators, primary screen, cell-based, luminescence, high throughput. hit rate 1% among 370,000. activation, % at 9.1 µM. AID 652017, 2013. MG213 cells, MMTV-luciferase reporter, dexamethasone, overnight; in the data active means activation above about 7.8%;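 further: 0% = vehicle wells and 100% = reference activator wells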
SMARCA2 conf: SMARCA2 (BRM) function activators, confirmation, cell-based, luminescence, triplicate | activation, % at 9.1 µM | hit rate 30% among 3,500 | MG213 cells, MMTV-luciferase with dexamethasone, overnight; MG213 cells expressing E1A, Rb sequestered; DMSO wells 0%, reference activator 100% | shares compounds with SMARCA2 activ | AID 652260, 2013;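 active means activation above its plate's cutoff, the mean activation of tested wells plus 3 SD, cut at about 7.9% in these data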
VP16 Luc act: GAL4-VP16 luciferase reporter activation, counter-screen for SMARCA2 (BRM) activator project, cell-based, pG5luc, luminescence, high throughput | shares compounds with SMARCA2 activ | HEK293 GAL4-VP16 pG5luc reporter; scaled: DMSO wells 0%, SAHA wells 100% | activation, % at 9.1 µM | hit rate 41% among 3,500 | AID 686939, 2013;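 active means activation above the solvent-only control well mean plus 3 SD, averaged across control plates, cut at about 5.2% in these data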
LXRb hcDAF ctr: LXR agonists, Gal4 luciferase reporter, confirmation, counter-screen for hcDAF-12 agonist project, cell-based, luminescence, HEK293, H. contortus campaign | shares compounds with hcDAF12 agonist | HEK293 Gal4-LXR tk-luc reporter, 24 h; normalized: DMSO 0%, positive control 100% | AID 743027, 2013 | 3,400 tested, under 10 active | activation, % at 6.8 µM;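 active means mean percent activation of the reporter above a cutoff set as the average over tested compounds plus their standard deviation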
Target sequence (P55055 whole entry, looked up, the tested form may be a part): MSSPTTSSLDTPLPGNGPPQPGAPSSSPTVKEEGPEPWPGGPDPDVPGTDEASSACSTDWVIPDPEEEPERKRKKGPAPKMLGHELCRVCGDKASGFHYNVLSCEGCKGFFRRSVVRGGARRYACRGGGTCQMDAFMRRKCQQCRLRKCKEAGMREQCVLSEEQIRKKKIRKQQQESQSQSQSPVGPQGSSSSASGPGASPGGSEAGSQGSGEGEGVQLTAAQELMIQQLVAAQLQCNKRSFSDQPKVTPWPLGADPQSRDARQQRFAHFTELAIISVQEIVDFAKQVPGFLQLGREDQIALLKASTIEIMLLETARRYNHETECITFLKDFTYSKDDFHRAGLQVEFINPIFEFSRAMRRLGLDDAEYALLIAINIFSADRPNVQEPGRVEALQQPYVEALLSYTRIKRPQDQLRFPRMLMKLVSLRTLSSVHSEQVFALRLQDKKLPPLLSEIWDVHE
hcDAF12 conf: H. contortus DAF-12 receptor agonists, confirmation, cell-based, luminescence, HEK293, lit1-tk-luc, triplicate; shares compounds with hcDAF12 agonist; HEK293 hcDAF-12 lit1-tk-luc reporter; % of Δ7-dafachronic acid response; activation, % at 6.8 µM; hit rate 61% among 3,400; AID 743032, 2013;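 active means mean activation across triplicate tests above the threshold derived from the earlier primary screen, cut at about 5.5% in these data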;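 further: 0% = DMSO only wells and 100% = 3 µM Δ7-dafachronic acid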
The depositor's hits bear a star; . = no result given.

SMILES	hgDAF-12 ag	hcDAF12 agonist	DAX1 inh-1	DAX1 inh-2	ssDAF-12 act	SMARCA2 activ	SMARCA2 conf	VP16 Luc act	LXRb hcDAF ctr	hcDAF12 conf
CCN(CC)CCCNc1nc2ccccc2c2[nH]c3ccc(OC)cc3c12	7	14*	4	0	3.6*	54*	-15	-1	2	16*
CC1CCCCN1CCCNC(=O)c1ccc(Br)cc1 (stereo not given)	2	0	-1	0	-1	0	.	.	.	.
O=S1(=O)c2c(NCc3ccco3)cccc2Oc2ccccc2CN1Cc1cn(Cc2ccccc2C(F)(F)F)nn1	-2	-4	.	-1	-2	-2	.	.	.	.
COc1ccccc1CNC(=O)CSc1ccc(C)cc1	-2	-3	-1	0	-1	0	.	.	.	.
CCN(CC)CCn1c2ccccc2c2nc3ccc([N+](=O)[O-])cc3cc21	4	9.0*	.	1	1.1*	10*	99*	5	1	6.8*
Cc1ccc(Nc2ncc3c(n2)CC(C)CC3=O)c(C)c1 (stereo not given)	10	7.1*	4	2	0	8.2*	8.3*	4	1	5
CC(=O)Nc1sc2c(c1-c1nc3ccccc3s1)CN(C(C)C)CC2	11*	14*	1	-1	2.5*	19*	7	-1	2	17*
CC(=O)c1c(C)nc(-c2ccc(Cl)cc2)nc1N	10	15*	2	3	1.6*	10*	3	11*	1	7.3*
O=C(Nc1ccccc1C(=O)O)c1ccc(NC(=O)C2CC2)cc1	-1	1	-2	-1	-1	-1	.	.	.	.
COc1ccc(OC)c2nc3c(C(=O)NCCN(C)C)cccc3nc12	2	11*	1	1	0	21*	52*	2	0	9.2*
Cc1nonc1CN(C)C(=O)c1cc(COc2ccc(F)cc2Cl)on1	4	-3	-1	0	-1	8	.	.	.	.
COc1ccc(C(=O)CCC(=O)O)cc1	1	-2	0	1	-1	-1	.	.	.	.
CC(=O)c1cccc(NC(=O)N2CCCC2C(=O)NC2CCCC2)c1 (stereo not given)	0	0	0	0	-1	2	.	.	.	.
O=C(NCCc1ccccc1)c1ccc2c(c1)OCCCO2	-16	-8	-4	-2	-3	-9	.	.	.	.
CC(C)CC1NC(=O)c2ccc(Cl)cc2-n2c1nc1cc(F)ccc1c2=O (stereo not given)	-1	0	.	0	-1	-1	.	.	.	.
Cc1c(C#N)c(N)nc2c3c(sc12)NC(=O)CC3c1ccc(Cl)cc1 (stereo not given)	-3	-3	-2	-1	-1	0	.	.	.	.
Cc1cnc(C(=O)Nc2ccc(F)cc2)cn1	8	1	2	2	-1	2	.	.	.	.
CCOC(=O)c1ccc(/C=C2/C=C(c3ccccc3)N(c3ccc(Cl)c(C(=O)O)c3)C2=O)cc1	0	8.4*	0	0	-1	12*	-2	-1	0	-3
Cc1ccc(N=Nc2[nH]c3ccccc3c2O)cc1	13*	9.5*	3	2	1	9.1*	14*	5	1	12*
C(=N\Nc1ncnc2ccccc12)/c1ccccc1	15*	8.4*	0	3	1.3*	9.2*	11*	9.1*	1	8.5*
Cc1ccc(SCc2nc(N)nc(Nc3ccccc3C)n2)cc1C	3	0	2	0	1	0	.	.	.	.
CN(C)CCNC(=O)c1cccc2nc3cccc(F)c3nc12	-1	18*	1	-4	1.5*	52*	194*	14*	1	14*
Cc1ccc(C2(C)NC(=O)N(CC(=O)c3ccc4c(c3)OCCO4)C2=O)cc1 (stereo not given)	1	1	0	-1	-1	1	.	.	.	.
CC(C)[C@@H]1NC(=O)[C@H]2C[C@@]3(C)c4ccccc4N[C@H]3N2C1=O	-1	2	.	-1	1	-3	.	.	.	.
Oc1cccc2ccc(/C=C/c3c(F)cccc3Cl)nc12	18*	9.5*	4	3.7*	2.0*	11*	-12	16*	1	9.6*
SMILES	hgDAF-12 ag	hcDAF12 agonist	DAX1 inh-1	DAX1 inh-2	ssDAF-12 act	SMARCA2 activ	SMARCA2 conf	VP16 Luc act	LXRb hcDAF ctr	hcDAF12 conf
O=C(c1cc2ccccc2oc1=O)N1CCOCC1	11*	6.7*	3	3	0	8.0*	15*	4	1	5.6*
CCc1cc(C(=O)NNC(=S)Nc2cccc(C)c2)cs1	6	1	2	2	-1	3	.	.	.	.
O=C(O)C1=C[C@@H](c2ccc3c(c2)OCO3)C[C@@H](OCc2ccc(CO)cc2)O1	0	0	2	0	-1	2	.	.	.	.
O=C1CNC(=S)N1c1nc2ccccc2s1	5	6.8*	1	1	0	28*	10*	3	0	8.0*
Oc1cccc2ccc(/C=C/c3ccccc3Cl)nc12	10	7.1*	2	0	1	12*	-5	11*	1	6.5*
Cc1cnc(NC(=O)CCCc2nc3ccccc3s2)s1	12*	10*	3	-1	5.3*	27*	29*	-1	1	6.9*
